Compounds without any hit were thinned out: in the full panel of roughly 83,000, 20% have a hit.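 Cell lines were cultured in 96-well plates, exposed to a single compound concentration, and assessed for percent growth 48 hours later.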 Values without a mark were called inactive. Calls of active or inactive are those of the source. The calls were made as follows: active = growth percent below 10; inactive = the rest.

Common to all, as to test: NCI-60 one-dose screen, 48 h (100 = growth as untreated, 0 = no growth, -100 = all killed)
Holding throughout (conditions): 10 µM unless noted

Assay [1] has as its system DU-145 prostate.
The subject of assay [2] is K-562 leukemia.
The subject of assay [3] is MALME-3M melanoma.
Assay [4] concerns MDA-MB-231 breast.
The subject of assay [5] is RXF 393 renal.
The test system of assay [6] is SF-268 CNS.
In assay [7] the test system is SF-295 CNS.
Assay [8] relates to SF-539 CNS.
The subject of assay [9] is UACC-257 melanoma.
Assay [10] relates to M14 melanoma.
The test system of assay [11] is HCT-15 colon.
Assay [12] concerns HT29 colon.
Assay [13] relates to SNB-75 CNS.
Assay [14] has as its system SNB-19 CNS.
The test system of assay [15] is U251 CNS.
For assay [16], the system named is PC-3 prostate.
Assay [17] concerns SK-MEL-5 melanoma.
Assay [18] relates to UACC-62 melanoma.
For assay [19], the system named is LOX IMVI melanoma.
The test system of assay [20] is SK-MEL-28 melanoma.

As to `CCCCCCCCCCCCCCNC(=O)Nc1ccc(Cl)c(Cl)c1`, the growth in assay [1] is 40.1%; in [2] it was 100%; in assay [3], 22.2%; in assay [4], 27.7%; in [5], 24.4%; in [6], 46%. The growth in assay [7] was 18.6%; in assay [8], 51.1%; in [9] it was 41.4%; in assay [10], 49.2%; in [11], 16.9%; in assay [12] it was 46.6%. The growth in [13] is 53.7%; in [14] it was 56.3%; in assay [15], 19.8%; in assay [16], 16.7%; in assay [17] it was 51.3%; in assay [18], 33.6%. Further, the figures for the growth in assay [19] and in [20] were 7.74% (active) and 60.9%, respectively.

As for `Cc1ccc(S(=O)(=O)Oc2ccc(Br)cc2Br)cc1`, the growth is 78.1% in assay [1]; 18.5% in [2]; 92% in [3]; 85% in assay [4]; 87.9% in assay [5]; 76.5% in [6]. For the same compound, the growth is 69.3% in assay [7]; 81.6% in [8]; 81.4% in assay [9]; 78.8% in assay [10]; 48.5% in [11]; 34.5% in assay [12]. In addition, the growth was 64.8% in [13]; 75.7% in assay [14]; 48.5% in [15]; 79.4% in assay [16]; 77.9% in [17]; 63.8% in assay [18]. Besides, the figures for the growth in [19] and in assay [20] were 52.3% and 92.8%, respectively.

As to `COc1cc(NCc2cn(-c3ccc(C(=O)O)cc3)nc2-c2ccc(C(=O)O)cc2)cc(OC)c1OC`, the growth in [1] is 93.8%; in assay [2], 107%; in assay [3] it was 80.8%; in assay [4] it was 76.4%; in [5] it was 105%; in [6] it was 95.6%. Further, the growth was 102% in assay [7]; 90.2% in [8]; 99.7% in assay [9]; 96.5% in [10]; 106% in assay [11]; 106% in [12]. Moreover, the growth is 77.8% in assay [13]; 97.4% in assay [14]; 92.2% in assay [15]; 96.9% in [16]; 95.2% in assay [17]; 94.4% in assay [18]. The values for the growth in assay [19] and in assay [20] were 95.9% and 103%, respectively.

Turning to `COc1ccc2c(c1)C(C)Cc1c(Cl)nc(C)nc1N2C` (stereo not given), the growth in assay [1] was 34%; in [2] it was 11.7%; in [3], 80.7%; in assay [4], 19%; in [5], -0.792% (active); in assay [6], 43.2%. The growth in [7] was 7.77% (active); in [8], 4.64% (active); in assay [9] it was 78.1%; in [10], 13.5%; in assay [11], 18.4%; in assay [12], -13.3% (active). Further, the growth in assay [13] was 39.3%; in assay [14], 24.7%; in [15] it was 21.9%; in [16], 14.8%; in [17] it was 24%; in assay [18], 27%. Further, the figures for the growth in [19] and in [20] were 43.7% and 80.1%, respectively.

For the compound `COc1cc(/C=C/C(=O)/C=C/c2ccc(-n3ccnc3)cc2)ccc1O`, the growth in assay [1] was 54.4%; in assay [2], 7.93% (active); in assay [3] it was 79.3%; in assay [4] it was 63.7%; in assay [5], 26.8%; in assay [6], 54.8%. In addition, the growth in assay [7] is 75.2%; in assay [8], -0.198% (active); in assay [9], 84.7%; in assay [10], 104%; in [11] it was 82.2%; in [12], 3.46% (active). For the same compound, the growth in assay [13] is 62.3%; in [14], 76.9%; in assay [15] it was -0.424% (active); in assay [16], 62.4%; in assay [17], 74%; in assay [18], 85.2%. Moreover, the growth is -44% (active) in [19] and 86.7% in [20].

As to `Cc1ccc2c(c1)C(C)Cc1c(Cl)ncnc1N2C` (stereo not given), the growth in [1] was 79.8%; in assay [2] it was 30.9%; in assay [3], 14.6%; in assay [4] it was -31.9% (active); in [5], 4.04% (active); in assay [6], 22.6%. Besides, the growth is 18.4% in [7]; 29% in assay [8]; 20.1% in assay [9]; 15.1% in assay [10]; 8.93% (active) in [11]; -8.76% (active) in assay [12]. The growth in [13] was 50.3%; in assay [14], 30.4%; in assay [15], 17.9%; in [16] it was 14.1%; in assay [17], -86.7% (active); in assay [18], 7.38% (active). Also, the growth was -58.1% (active) in assay [19] and 27.1% in assay [20].

With `CCOC(=O)c1ccc2nc(-c3c(C)nn(-c4ccccc4)c3N3CCOCC3)[nH]c2c1`, the growth in [1] was 105%; in assay [2], 91.2%; in assay [3], 98.7%; in [4], 69.9%; in [5], 92.1%; in assay [6] it was 94.3%. For the same compound, the growth is 96.2% in assay [7]; 95.8% in [8]; 106% in [9]; 89.3% in assay [10]; 103% in [11]; 110% in assay [12]. For the same compound, the growth was 84.9% in assay [13]; 98.6% in assay [14]; 90.8% in assay [15]; 86.9% in [16]; 94.2% in [17]; 77.5% in assay [18]. Besides, the growth was 82% in [19] and 110% in [20].

Turning to `O=C(O)c1ccccc1C(F)(F)F`, the growth in assay [1] is 102%; in [2] it was 102%; in [3] it was 103%; in assay [4], 95.3%; in assay [5] it was 102%; in assay [6], 96.3%. Moreover, the growth in [7] was 95.6%; in assay [8] it was 93.7%; in [9], -1.89% (active); in assay [10], 93.4%; in assay [11] it was 104%; in [12] it was 107%. Further, the growth is 77.1% in assay [13]; 99.1% in [14]; 96.5% in assay [15]; 99.7% in [16]; 105% in [17]; 95% in assay [18]. Also, the growth in assay [19] is 81.2%; in [20] it was 121%.
